According to PubChem BioAssay AID602393 (Broad Institute, 2012):
Out of some 350,000 compounds screened, about 7,000 (2%) were called active. Rule as the data show it: active = activation above about 40%; inconclusive = no clear call, values can overlap the other calls; inactive = below that. Shown is part of a subset that was picked to be rich in actives.

Assay: Bmi1 luciferase reporter increase in mESCs, primary screen, esBAF inhibitor project, mouse ES cells, Bmi1 luciferase knock-in, single point (AID 602393);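 also: 0% = median of the plate's neutral control wells and 100% = double that signal; a rise in the Bmi1 reporter signal indicates esBAF inhibition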
Settings: 24 h, at 12.5 µM, active compounds read high, 100% = twice the neutral-well signal

Reporter increase, active:
COc1ccccc1NC(=O)CSc1nc2sc3c(c2c(=O)n1-c1ccccc1)CCN(C)C3 50.8%
CCOC(=O)c1ccc(NC(=O)Cc2cccs2)cc1 49.7%
COc1cccc(C(=O)NNC(=O)c2cccc(F)c2)c1 46.1%
COc1cccc(-c2cc3nc4c(c(N5CCC6(CC5)OCCO6)n3n2)CCCC4)c1 42.7%
CCN(CC)S(=O)(=O)c1ccc(-c2cn3ccc(C)cc3n2)cc1 42.3%
COc1ccccc1/C=C/C(=O)NC(=S)N1CCOCC1 44.4%
C/C(CC1CC(C)(C)OC1=O)=N/Nc1nc(-c2ccccc2)cs1 (stereo unspecified) 46.1%
CCC(=O)Nc1ccc(C(=O)Nc2cccc(OC)c2)cc1 49.8%
CC(C)C(=O)Nc1ccc2c(c1)oc1ccccc12 60.1%

Reporter increase, inactive:
Cc1ccc(CN(C)C[C@H]2OCc3cn(nn3)CCCC(=O)N([C@@H](C)CO)C[C@H]2C)cc1 3.63%
Cc1ccc(NC(=S)Nc2ccc(F)cc2)cc1 9.65%
COc1ccc(NC(=O)Nc2ccc3c(c2)[C@@H]2C[C@H](CC(=O)N[C@@H](C)c4ccccc4)O[C@@H](CO)[C@@H]2O3)cc1 -1.34%
CCC(=O)Nc1ccc2c(c1)OC[C@H](C)N(Cc1ccccc1F)C[C@H](C)[C@@H](OC)CN(C)C2=O 0.435%
Cc1ccc(S(=O)(=O)N(CC(=O)N/N=C/c2ccc(F)cc2)c2cccc3cccnc23)cc1 0.787%
Cc1ccc(NC(=O)Cn2nnc(C(=O)NCc3ccco3)c2N)c(C)c1 3.66%
COc1ccc(C(=O)Nc2ccc3c(c2)OC[C@H](C)N(C(C)=O)C[C@@H](C)[C@H](OC)CN(C)C3=O)cc1 -0.383%
COc1ccc(-c2cnc3c(c2)C(=O)N([C@@H](C)CO)C[C@@H](C)[C@H](CN(C)C)O3)cc1 -2.94%
C[C@@H]1CN([C@H](C)CO)C(=O)Cc2cc(NS(=O)(=O)c3ccc(Cl)cc3)ccc2O[C@@H]1CN(C)C -0.489%
O=C1N=C(N2CCOCC2)CS1 0.767%
CO[C@H]1CN(C)C(=O)c2ccc(NC(=O)c3cccc(F)c3)cc2OC[C@H](C)N(CC2CC2)C[C@@H]1C 9.27%
COCC1CCN(C(=O)C2CCC(=O)N(CC3CCCCC3)C2)CC1 (stereo unspecified) -0.459%
CSc1ccc(CNC(=O)c2ccc(NC(=O)C3=CSCCO3)cc2)cc1 15.9%
O=C(/C=C/c1ccco1)NC(=S)N1CCCCC1 11.3%
C[C@H](CO)N1C[C@H](C)[C@@H](CN(C)C)OCCCC[C@H](C)Oc2ccc(NC(=O)C3CCCCC3)cc2C1=O -0.46%
COCC(=O)Nc1ccc2c(c1)C(=O)N(C)C[C@@H](OC)[C@H](C)CN(C(=O)c1ccccn1)[C@@H](C)CO2 4.23%
O=C(CN1CCN(c2ccccc2F)CC1)c1ccc2c(c1)OCO2 14.1%
CCc1ccc(NC(=O)Cn2nnc(C(=O)NCc3ccc4c(c3)OCO4)c2N)cc1 -0.239%
CCOC(=O)CN1C(=O)C(=O)c2cc(C)ccc21 -5.46%
Cc1ccc(S(=O)(=O)N(C)C[C@@H]2Oc3c(NS(C)(=O)=O)cccc3C(=O)N([C@@H](C)CO)C[C@H]2C)cc1 -2.2%
CO[C@H]1CN(C)C(=O)c2cc(NS(=O)(=O)CC(F)(F)F)ccc2OC[C@@H](C)N(C(=O)c2ccc3c(c2)OCO3)C[C@@H]1C 2.12%
C[C@@H]1CCCCO[C@H](CN(C)C(=O)CCC(F)(F)F)[C@H](C)CN([C@@H](C)CO)C(=O)c2cc(NC(=O)CCCCCC(=O)Nc3ccccc3N)ccc2O1 1.1%
N=c1c2c3c(sc2nc2n1CCCCC2)CCCC3 24.2%
O=C(COC(=O)c1ccc2c(c1)OCCO2)NCc1ccccc1Cl -1.54%
Brc1ccc2nc(-c3ccccc3)c(Cc3ccccc3)n2c1 18%
CCCC#Cc1ccc([C@H]2[C@@H](CO)N3CCCCN(S(=O)(=O)Cc4ccccc4)C[C@H]23)cc1 -7.51%
O=C(Nc1ccc(Cl)cc1)N1C[C@@H]2[C@H](c3ccccc31)[C@@H](CO)N2C(=O)c1cccnc1 13.8%
Cc1ccc(C)c(OCc2cc(C(=O)N3CCN(c4cnccn4)CC3)no2)c1 3.21%
CO[C@@H]1CN(C)C(=O)c2cc(NC(=O)Nc3cccc(Cl)c3)ccc2OC[C@@H](C)N(C)C[C@@H]1C -1.87%
COc1ccccc1-c1cc2nc(NCc3cccc(Cl)c3)ccn2n1 -5.22%
COc1cccc(NC(=O)CSc2nnc(Cc3ccc(OC)c(OC)c3)o2)c1 -6.14%
COc1cccc(NC(=O)N(C)C[C@H]2OCc3ccccc3-c3ccccc3C(=O)N([C@H](C)CO)C[C@@H]2C)c1 4.73%
